Several values for one entry are separate records, joined by “and”; a condition that tells them apart may be missing. Equal entries are not always repeated. Records with an inconclusive call do not appear. Entries that show only a call come without a potency. Some structures have more than one record in an assay (separate samples or runs), and their calls can disagree. Activity calls are given as the source filed them. Unless noted, the call rests on the fitted dose curve.
Key:
[1] = Nuclear factor erythroid 2-related factor 2/antioxidant responsive element (Nrf2/ARE) small molecule agonists: qHTS cell viability counter screen in human keratinocytes (AID 1919968; active means well fitted curve in the direction sought with a large enough effect in the repeat runs; an effect the other way counts as inactive or inconclusive; further: nearly all actives have a fitted effect of over 55% in size)
How it was run: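 Measured as CellTiter-Fluor fluorescence, this readout tracks cytotoxicity in the same wells as the ARE-luciferase screen. HaCaT reporter cells (1,500/well) received compounds after a 5 h pre-incubation and were exposed for 23 h.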

[2] = Nuclear factor erythroid 2-related factor 2/antioxidant responsive element (Nrf2/ARE) small molecule agonists: luciferase reporter gene qHTS assay in human keratinocytes (AID 1919969); further: nearly all actives have a fitted effect of over 35% in size; further: potency means the concentration at half of the fitted maximal effect
[3] = biological target: Gonadotropin-releasing hormone receptor (Homo sapiens) (UniProt P30968); experiment: Human gonadotropin-releasing hormone receptor (GnRHR) small molecule agonists, calcium flux assay in GnRHR-HEK293 cells (AID 1920063); further: nearly all actives have a fitted effect of over 35% in size
How it was run: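 Fluorescence kinetics (480 nm excitation, 540 nm emission; 3 min, 1 s steps) report calcium mobilisation in human GnRHR-HEK293 cells in agonist mode. Dye incubation: 1 h, 37 C.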

[4] = biological target: KiSS-1 receptor (Homo sapiens) (UniProt Q969F8); experiment: Human kisspeptin (KISS1R) small molecule agonists, calcium flux assay in KISS1R-HEK293 cells (AID 1920064; active means well fitted curve in the direction sought with a large enough effect in the repeat runs; an effect the other way counts as inactive or inconclusive)
How it was run: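 Measures KISS1R agonism through calcium-sensitive dye fluorescence in stably transfected HEK293 cells, read for 3 min after pin-tool compound delivery; 15-point titrations in triplicate.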

[5] = G protein-coupled receptor (GPCR) small molecule agonists, calcium flux assay: HEK293 wild type cell line counter screen (AID 1920065)
How it was run: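 Readout: fluorescence at 480 nm excitation/540 nm emission, sampled at 1 s intervals for 3 min. Cells had been cultured 18 h, then dye-loaded 1 h at 37 C before compound or ATP addition.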

[6] = p53 small molecule agonists, cell-based qHTS assay with human liver microsomes (AID 1963577);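 further: p53 response element beta-lactamase reporter cells with liver microsomes plus NADPH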
How it was run: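 With metabolic activation: human liver microsomes (0.5 mg/mL final) plus NADPH (0.5 mg/mL final) added alongside compounds to p53RE-bla cells; 16 h 37 C exposure; beta-lactamase read by LiveBLAzer fluorescence.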

[7] = p53 small molecule agonists, cell-based qHTS assay with rat liver microsomes (AID 1963578)
How it was run: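 Metabolic activation by rat liver microsomes and NADPH, each 0.5 mg/mL final, added right after compounds to p53RE-bla reporter cells (4,000/well, plated 5 h earlier). 16 h at 37 C, then LiveBLAzer substrate for 2 h at room temperature in the dark; fluorescence read-out.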

[8] = p53 small molecule agonists, cell-based qHTS assay with human liver microsomes: qHTS cell viability counter screen (AID 1963579); further: nearly all actives have a fitted effect of over 45% in size
How it was run: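 Metabolic activation used human liver microsomes and NADPH, both 0.5 mg/mL final, over 16 hours at 37 C on p53RE-bla cells (4,000/well). Cytotoxicity measured by CellTiter-Glo luminescence, 30 min at room temperature.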

[9] = p53 small molecule agonists, cell-based qHTS assay with rat liver microsomes: qHTS cell viability counter screen (AID 1963580); further: nearly all actives have a fitted effect of over 45% in size
How it was run: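 p53RE-bla HCT-116 cells were exposed 16 h at 37 C to compounds with rat liver microsomes (0.5 mg/mL) and NADPH (0.5 mg/mL). Viability was measured in the same wells as ATP content by CellTiter-Glo luminescence.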

[10] = p53 small molecule agonists, cell-based qHTS assay: qHTS cell viability counter screen (AID 1963581); further: nearly all actives have a fitted effect of over 45% in size
How it was run: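 In the same plates used for the p53 bla reporter, HCT-116 cells given compounds for 16 h at 37 C received CellTiter-Glo; luminescence was recorded 30 min later at room temperature.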

[11] = p53 small molecule agonists, cell-based qHTS assay (AID 1963582; active means well fitted activation curve with a large enough effect in the signal ratio in the repeat runs, not every such curve was filed as active; the % refers to the signal ratio)
How it was run: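 Compounds are pin-transferred in DMSO onto p53RE-bla cells and incubated 16 h at 37 C. The B/G FRET beta-lactamase substrate is then applied for 2 h at RT and fluorescence recorded.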

[12] = biological target: 5-hydroxytryptamine receptor 2A (Homo sapiens) (UniProt P28223); experiment: 5-hydroxytryptamine receptor 2A (HTR2A) small molecule antagonists, cell-based qHTS assay (AID 1963586); further: nearly all actives have a fitted effect of over 45% in size
How it was run: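 Antagonist-mode intracellular calcium assay: DOI (4 nM) added after 5 min compound pre-incubation at room temperature to dye-loaded HTR2A-CHO cells. Fluorescence followed for 3 min, sampled every second.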

[13] = biological target: 5-hydroxytryptamine receptor 2A (Homo sapiens) (UniProt P28223); experiment: 5-hydroxytryptamine receptor 2A (HTR2A) small molecule agonists, cell-based qHTS assay (AID 1963587); further: nearly all actives have a fitted effect of over 30% in size
How it was run: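 CHO cells stably expressing human HTR2A, plated 18 h, loaded with calcium dye 1 h at 37 C. Agonist mode: compounds added and intracellular calcium fluorescence recorded kinetically for 2 min at 1 sec intervals.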

[14] = biological target: Muscarinic acetylcholine receptor M1 (Homo sapiens) (UniProt P11229); experiment: Cholinergic receptor muscarinic 1 (CHRM1) small molecule antagonists, cell-based qHTS assay (AID 1963588); further: nearly all actives have a fitted effect of over 40% in size
How it was run: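 CHRM1-CHO calcium-flux assay, antagonist mode. Cells were seeded 18 h, dye-loaded 1 h at 37 C and given compound for 5 min at RT, then acetylcholine was added at 50nM. FDSS fluorescence was read 3 min; 15 concentrations, three runs.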

[15] = biological target: Muscarinic acetylcholine receptor M1 (Homo sapiens) (UniProt P11229); experiment: Cholinergic receptor muscarinic 1 (CHRM1) small molecule agonists, cell-based qHTS assay (AID 1963589); further: nearly all actives have a fitted effect of over 35% in size
How it was run: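 Each compound was tested at 15 concentrations across three independent runs on dye-loaded CHO cells stably expressing human CHRM1, reading intracellular calcium fluorescence kinetically at 1 sec intervals.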

[16] = cAMP Responsive Elements (CRE) small molecule agonists, cell-based qHTS assay (AID 1963590)
How it was run: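 Cell line: CRE-bla HEK 293T; medium DMEM/10% dialyzed FBS/0.1 mM NEAA/1 mM pyruvate/25 mM HEPES; 3 h compound exposure; beta-lactamase FRET readout after 2 h substrate loading at RT.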

[17] = cAMP Responsive Elements (CRE) small molecule antagonists, cell-based qHTS assay (AID 1963591; active means well fitted inhibition curve with a large enough effect in the signal ratio in the repeat runs, not every such curve was filed as active; the % refers to the signal ratio)
How it was run: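 Inhibition of NKH477-driven (0.25 uM final) CRE-beta-lactamase signal in HEK293T cells, 3 h compound exposure at 37 °C, detected by FRET substrate fluorescence.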

[18] = biological target: Beta-2 adrenergic receptor (Homo sapiens) (UniProt P07550); experiment: Adrenergic beta2 receptor (ADRB2) small molecule antagonists, cell-based qHTS assay (AID 1963592); further: series mostly up to about 92 µM; nearly all actives have a fitted effect of over 50% in size
How it was run: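 Cells (CHO, stable ADRB2 overexpression) incubated 18-20hr at 37C; compounds added from DMSO; agonist mix (1nM isoproterenol, 100uM IBMX, 25uM Ro-20-1724) added; 0.5hr RT; d2-cAMP and anti-cAMP-cryptate added; 1hr RT; 665/615 nm read.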

[19] = biological target: Beta-2 adrenergic receptor (Homo sapiens) (UniProt P07550); experiment: Adrenergic beta2 receptor (ADRB2) small molecule agonists, cell-based qHTS assay (AID 1963593);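 further: CHO cells stably overexpressing human ADRB2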
How it was run: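 CHO cells stably over-expressing ADRB2 were plated overnight at 37C, then dosed with compounds plus a stimulation mix containing 100uM IBMX and 25uM Ro-20-1724 for 0.5hr at room temperature. cAMP was measured by HTRF competition, 1hr.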

[20] = biological target: D(2) dopamine receptor (Homo sapiens) (UniProt P14416); experiment: Dopamine D2 receptor (DRD2) small molecule agonists, cell-based qHTS assay (AID 1963594); further: nearly all actives have a fitted effect of over 35% in size
How it was run: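 HEK293 cells stably expressing human DRD2, pre-treated with PDE inhibitor Ro20-1724 (0.1 mM final) and compound 10 min at room temperature, then stimulated with NKH477 (200nM […]) for 30 min. cAMP read by HTRF (665/620 nm).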

Chain of Beta-2 adrenergic receptor (Homo sapiens) (P07550 whole entry, looked up): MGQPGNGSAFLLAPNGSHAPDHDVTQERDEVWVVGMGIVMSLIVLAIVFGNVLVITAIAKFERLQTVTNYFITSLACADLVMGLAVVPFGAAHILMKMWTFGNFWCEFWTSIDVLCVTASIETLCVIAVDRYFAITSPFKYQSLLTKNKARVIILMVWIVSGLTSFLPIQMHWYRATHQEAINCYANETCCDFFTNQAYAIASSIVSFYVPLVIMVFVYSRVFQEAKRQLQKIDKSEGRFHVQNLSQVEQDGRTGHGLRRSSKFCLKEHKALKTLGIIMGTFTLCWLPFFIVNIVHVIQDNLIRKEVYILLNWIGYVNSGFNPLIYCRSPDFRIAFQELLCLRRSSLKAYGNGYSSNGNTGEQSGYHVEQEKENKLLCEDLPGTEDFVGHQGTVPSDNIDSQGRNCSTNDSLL
Chain of D(2) dopamine receptor (Homo sapiens) (P14416 whole entry, looked up): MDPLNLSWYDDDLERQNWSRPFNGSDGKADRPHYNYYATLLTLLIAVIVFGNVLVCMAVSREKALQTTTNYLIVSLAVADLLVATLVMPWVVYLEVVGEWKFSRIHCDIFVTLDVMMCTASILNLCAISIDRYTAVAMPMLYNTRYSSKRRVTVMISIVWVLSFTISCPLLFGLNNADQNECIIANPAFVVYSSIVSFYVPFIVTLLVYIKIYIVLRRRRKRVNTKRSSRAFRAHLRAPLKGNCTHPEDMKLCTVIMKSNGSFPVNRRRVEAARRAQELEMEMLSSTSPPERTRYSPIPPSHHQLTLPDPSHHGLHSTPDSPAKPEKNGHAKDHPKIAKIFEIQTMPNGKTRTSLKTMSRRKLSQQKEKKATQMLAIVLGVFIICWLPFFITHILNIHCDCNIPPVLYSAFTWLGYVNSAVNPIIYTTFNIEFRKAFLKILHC
Chain of Gonadotropin-releasing hormone receptor (Homo sapiens) (P30968 whole entry, looked up): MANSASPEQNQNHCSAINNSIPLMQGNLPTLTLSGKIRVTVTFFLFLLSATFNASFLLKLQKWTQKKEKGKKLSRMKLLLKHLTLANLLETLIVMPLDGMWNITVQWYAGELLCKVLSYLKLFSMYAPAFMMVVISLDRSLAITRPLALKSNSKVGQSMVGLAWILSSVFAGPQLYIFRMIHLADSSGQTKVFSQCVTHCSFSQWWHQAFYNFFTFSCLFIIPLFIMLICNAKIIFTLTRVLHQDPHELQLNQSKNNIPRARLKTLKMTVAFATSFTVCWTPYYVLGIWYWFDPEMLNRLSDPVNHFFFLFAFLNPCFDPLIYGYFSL
Chain of KiSS-1 receptor (Homo sapiens) (Q969F8 whole entry, looked up): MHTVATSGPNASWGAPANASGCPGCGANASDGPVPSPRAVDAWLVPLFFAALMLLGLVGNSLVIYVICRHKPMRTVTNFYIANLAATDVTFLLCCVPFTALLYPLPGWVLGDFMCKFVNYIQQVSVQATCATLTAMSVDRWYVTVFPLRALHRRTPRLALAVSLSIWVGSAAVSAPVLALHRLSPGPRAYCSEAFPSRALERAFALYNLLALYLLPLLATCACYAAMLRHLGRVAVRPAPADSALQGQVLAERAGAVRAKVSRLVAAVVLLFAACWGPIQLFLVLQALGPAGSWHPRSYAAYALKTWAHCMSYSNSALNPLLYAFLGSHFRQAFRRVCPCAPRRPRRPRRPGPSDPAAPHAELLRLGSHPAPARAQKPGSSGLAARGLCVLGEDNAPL
Chain of 5-hydroxytryptamine receptor 2A (Homo sapiens) (P28223 whole entry, looked up): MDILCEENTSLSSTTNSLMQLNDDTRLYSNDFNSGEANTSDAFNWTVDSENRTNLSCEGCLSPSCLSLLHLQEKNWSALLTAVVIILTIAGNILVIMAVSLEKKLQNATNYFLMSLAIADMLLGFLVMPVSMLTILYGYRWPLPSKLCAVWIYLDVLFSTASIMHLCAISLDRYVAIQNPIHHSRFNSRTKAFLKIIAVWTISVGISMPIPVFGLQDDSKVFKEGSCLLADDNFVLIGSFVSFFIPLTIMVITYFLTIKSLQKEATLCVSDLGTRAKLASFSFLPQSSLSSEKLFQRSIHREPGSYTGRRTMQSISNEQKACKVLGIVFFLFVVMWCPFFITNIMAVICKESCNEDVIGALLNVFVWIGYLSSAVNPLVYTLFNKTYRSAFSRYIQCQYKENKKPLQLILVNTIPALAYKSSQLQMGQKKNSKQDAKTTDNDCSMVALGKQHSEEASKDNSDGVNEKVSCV
Chain of Muscarinic acetylcholine receptor M1 (Homo sapiens) (P11229 whole entry, looked up): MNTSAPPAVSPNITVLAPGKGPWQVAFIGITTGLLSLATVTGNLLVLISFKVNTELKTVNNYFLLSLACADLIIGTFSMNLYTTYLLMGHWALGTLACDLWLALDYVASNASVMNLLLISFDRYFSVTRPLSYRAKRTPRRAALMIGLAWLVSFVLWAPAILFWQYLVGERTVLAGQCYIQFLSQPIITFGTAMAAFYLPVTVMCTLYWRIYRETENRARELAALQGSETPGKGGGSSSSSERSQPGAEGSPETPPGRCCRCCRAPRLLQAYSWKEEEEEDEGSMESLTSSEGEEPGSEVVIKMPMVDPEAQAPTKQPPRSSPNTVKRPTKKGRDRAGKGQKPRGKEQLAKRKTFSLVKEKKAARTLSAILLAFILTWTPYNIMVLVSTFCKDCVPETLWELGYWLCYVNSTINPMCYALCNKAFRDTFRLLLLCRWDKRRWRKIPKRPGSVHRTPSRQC

Row | SMILES | Potency [1] | Potency [2] | Potency [3] | Potency [4] | Potency [5] | Potency [6] | Potency [7] | Potency [8] | Potency [9] | Potency [10] | Potency [11] | Potency [12] | Potency [13] | Potency [14] | Potency [15] | Potency [16] | Potency [17] | Potency [18] | Potency [19] | Potency [20]
1 | O=C1C(c2[nH]c3ccc(S(=O)(=O)O)cc3c2O)=Nc2ccc(S(=O)(=O)O)cc21 | inactive | inactive | inactive | inactive | inactive | inactive | inactive | inactive | inactive | inactive | inactive | inactive | inactive | inactive | inactive | inactive | inactive | inactive | inactive | inactive
2 | CCN(CC)c1ccc(C=O)c(O)c1 | inactive | inactive | inactive | inactive | inactive | inactive | inactive | inactive | inactive | inactive | inactive | inactive | inactive | inactive | inactive | inactive | inactive | inactive | inactive | inactive
3 | N#C[C@@H]1C[C@@H]2C[C@@H]2N1C(=O)[C@@H](N)C12CC3CC(CC(O)(C3)C1)C2 | inactive | inactive | inactive | inactive | inactive | inactive | inactive | inactive | inactive | inactive | inactive | inactive | inactive | inactive | inactive | inactive | inactive | inactive | inactive | inactive
4 | COc1ccc(N)c(OC)c1 | inactive | inactive and 68.6 µM (active) | inactive | inactive | inactive | inactive | inactive | inactive | inactive | inactive | inactive | inactive | inactive | inactive | inactive | inactive | inactive | inactive | inactive | inactive
5 | CCC1COC(=O)O1 (stereo not drawn) | inactive | inactive | inactive | inactive | inactive | inactive | inactive | inactive | inactive | inactive | inactive | inactive | inactive | inactive | inactive | inactive | inactive | inactive | inactive | inactive
6 | CC(C)c1cc2c(cc1S(=O)(=O)O)[C@@]1(C)CCC[C@@](C)(C(=O)O)[C@@H]1CC2 | inactive | inactive | inactive | inactive | inactive | inactive | inactive | inactive | inactive | inactive | inactive | inactive | inactive | inactive | inactive | inactive | inactive | inactive | inactive | inactive
7 | CC1(C)C2=CCCC(C)(C)[C@]23CC[C@H]1C3 | inactive | inactive | inactive | inactive | inactive | inactive | inactive | inactive | inactive | inactive | inactive | inactive | inactive | inactive | inactive | inactive | inactive | inactive | inactive | inactive
8 | O=Cc1cc2ccccc2o1 | inactive | inactive | inactive | inactive | inactive | inactive | inactive | inactive | inactive | inactive | inactive | inactive | inactive | inactive | inactive | inactive | inactive | inactive | inactive | inactive
9 | CC(CO)CO | inactive | inactive | inactive | inactive | inactive | inactive | inactive | inactive | inactive | inactive | inactive | inactive | inactive | inactive | inactive | inactive | inactive | inactive | inactive | –
10 | O=C(O)CCC(=O)Nc1ccc(S(=O)(=O)Nc2nccs2)cc1 | inactive | inactive | inactive | inactive | inactive | inactive | inactive | inactive | inactive | inactive | inactive | inactive | inactive | inactive | inactive | inactive | inactive | inactive | – | inactive
11 | CC(C)=CCCC(C)CCOC(=O)C(C)C (stereo not drawn) | inactive | inactive | inactive | inactive | inactive | inactive | inactive | inactive | inactive | inactive | inactive | inactive | inactive | inactive | inactive | inactive | inactive | inactive | inactive | inactive

Reference: PubChem BioAssay (Tox21)
